# From PubChem BioAssay (Tox21)
# Unmarked numbers belong to inactive results. Records with an inconclusive call do not appear. Where a call stands in place of a potency, no number is given. Active and inactive are the calls of the source. Unless noted, calls come from the whole dose curve; as a rule, active = well fitted curve in the direction sought with a large enough effect in the repeat runs; inconclusive = weak or mixed curves; inactive = no such curve, though single readings can be large; an effect the other way counts as inactive or inconclusive.
# What was measured:
# [1] = qHTS assay for small molecule agonists of the p53 signaling pathway (AID 651631; calls by dose curve; note: nearly all actives have a fitted effect of over 15% in size; note: potency is the fitted concentration of half-maximal effect)
# Method in brief: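 Stably transfected HCT-116 cells (beta-lactamase behind p53 response elements) get compounds after a 5 h settling period; 16 h later at 37 °C, FRET substrate is loaded and fluorescence read after 2 h.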
# [2] = qHTS assay for small molecules that induce genotoxicity in human embryonic kidney cells expressing luciferase-tagged ATAD5 (AID 651632); note: nearly all actives have a fitted effect of over 15% in size
# Method in brief: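 HEK293T cells carrying a luciferase reporter tagged to ATAD5 were exposed to compound or DMSO vehicle for 16 hr at 37C, 5% CO2. Amplite was added, and after 30 min at room temperature luciferase activity was read as a marker of ATAD5 induction.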
# [3] = qHTS assay for small molecule agonists of the p53 signaling pathway - cell viability (AID 651633; calls by dose curve;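 note: p53RE-bla HCT reporter cells with a stable beta-lactamase p53 reporter; series mostly up to about 83 µM; nearly all actives have a fitted effect of over 30% in size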)
# Method in brief: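 Viability counter-read: CellTiter-Glo luminescence (30 min, room temperature) in the same p53RE-bla plates. These plates had been exposed to compounds for 16 h at 37 C.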
# [4] = qHTS assay for small molecules that induce genotoxicity in human embryonic kidney cells expressing luciferase-tagged ATAD5 - cell viability (AID 651634; calls by dose curve; note: nearly all actives have a fitted effect of over 25% in size; note: potency is the fitted concentration of half-maximal effect)
# Method in brief: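 HEK293T cells expressing luciferase-tagged ATAD5 were exposed to compound or DMSO for 15.5 hr at 37C, 5% CO2. Viability was then read as live-cell protease activity by CellTiter-Fluor fluorescence after 30 min at 37C.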
# [5] = qHTS assay for small molecule disruptors of the mitochondrial membrane potential - cell viability (AID 720634; calls by dose curve;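 note: human HepG2 liver cancer cells; series mostly up to about 83 µM; nearly all actives have a fitted effect of over 20% in size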)
# Method in brief: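 HepG2 cells seeded overnight at 37 C, then exposed to compound or DMSO for 1 hr at 37 C, 5% CO2. m-MPI dye added, then CellTiter-Glo for 30 min at room temperature; viability read as ATP luminescence.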
# [6] = qHTS assay to test for compound auto fluorescence at 590 nm (red) in HepG2 cells (AID 720674)
# Method in brief: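 We screened compounds on adherent HepG2 cells, incubating them for an hour at 37 C in 5% CO2 before reading emission at 590 nm under 540 nm excitation; values reflect equivalence to Rose Bengal sodium fluorescence.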
# [7] = qHTS assay to test for compound auto fluorescence at 535 nm (green) in HepG2 cells (AID 720675)
# [8] = qHTS assay to test for compound auto fluorescence at 460 nm (blue) in HEK293 cells (AID 720678)
# Method in brief: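 Blue read-out at excitation 405 nm and emission 460 nm follows overnight compound exposure of HEK293 cells at 37C in 5% CO2. Activity is given as auto fluorescence equivalency to triamterene.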
# [9] = qHTS assay to test for compound auto fluorescence at 590 nm (red) in HEK293 cells (AID 720679)
# Method in brief: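 Red channel, Ex/Em 540/590nm; signal expressed as equivalency to Rose Bengal sodium. HEK293, 2,000 cells/well, 10% dialyzed FBS; 23 nL compound pinned after 4-5 hr attachment; overnight 37C/5% CO2 before reading.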
# [10] = qHTS assay to test for compound auto fluorescence at 535 nm (green) in HEK293 cells (AID 720680)
# [11] = qHTS assay to test for compound auto fluorescence at 460 nm (blue) in HEK293 cell free culture (AID 720681)
# Method in brief: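 Blue fluorescence (Ex 405/Em 460 nm, triamterene-equivalent) was read immediately after pin transfer of compound or DMSO into medium (DMEM, 10% FBS) without cells.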
# [12] = qHTS assay to test for compound auto fluorescence at 590 nm (red) in HEK293 cell free culture (AID 720683)
# Method in brief: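 Red-channel autofluorescence of compounds in culture medium (DMEM, 10% FBS), no cells, measured at 540/590 nm. Rose Bengal sodium is the reference fluorophore for equivalence.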
# [13] = qHTS assay to test for compound auto fluorescence at 590 nm (red) in HepG2 cell free culture (AID 720684)
# Method in brief: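 Plate contents were MEM with 10% FBS plus test compound or DMSO, no cells. Fluorescence was recorded with 540 nm excitation and 590 nm emission.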
# [14] = qHTS assay to test for compound auto fluorescence at 460 nm (blue) in HepG2 cell free culture (AID 720685)
# Method in brief: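 Compound (23 nL) or DMSO pinned into cell-free MEM with 10% FBS; blue fluorescence read at 405/460 nm excitation/emission, expressed as auto-fluorescence equivalency to triamterene.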
# [15] = qHTS assay to test for compound auto fluorescence at 535 nm (green) in HepG2 cell free culture (AID 720686)
# [16] = qHTS assay to test for compound auto fluorescence at 460 nm (blue) in HepG2 cells (AID 720687)
# Method in brief: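 Blue-channel autofluorescence (Ex/Em 405/460 nm, triamterene-equivalent) was measured after 1 hr compound exposure at 37 C, 5% CO2. Cells were HepG2, plated overnight at 37 C in MEM plus 10% FBS.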
# [17] = biological target: Glucocorticoid receptor (Homo sapiens) (UniProt P04150); test: qHTS assay to identify small molecule agonists of the glucocorticoid receptor (GR) signaling pathway (AID 720691; active = well fitted activation curve with a large enough effect in the signal ratio in the repeat runs, not every such curve was filed as active; the % refers to the signal ratio)
# Chain of Glucocorticoid receptor (Homo sapiens) (P04150 whole entry, looked up): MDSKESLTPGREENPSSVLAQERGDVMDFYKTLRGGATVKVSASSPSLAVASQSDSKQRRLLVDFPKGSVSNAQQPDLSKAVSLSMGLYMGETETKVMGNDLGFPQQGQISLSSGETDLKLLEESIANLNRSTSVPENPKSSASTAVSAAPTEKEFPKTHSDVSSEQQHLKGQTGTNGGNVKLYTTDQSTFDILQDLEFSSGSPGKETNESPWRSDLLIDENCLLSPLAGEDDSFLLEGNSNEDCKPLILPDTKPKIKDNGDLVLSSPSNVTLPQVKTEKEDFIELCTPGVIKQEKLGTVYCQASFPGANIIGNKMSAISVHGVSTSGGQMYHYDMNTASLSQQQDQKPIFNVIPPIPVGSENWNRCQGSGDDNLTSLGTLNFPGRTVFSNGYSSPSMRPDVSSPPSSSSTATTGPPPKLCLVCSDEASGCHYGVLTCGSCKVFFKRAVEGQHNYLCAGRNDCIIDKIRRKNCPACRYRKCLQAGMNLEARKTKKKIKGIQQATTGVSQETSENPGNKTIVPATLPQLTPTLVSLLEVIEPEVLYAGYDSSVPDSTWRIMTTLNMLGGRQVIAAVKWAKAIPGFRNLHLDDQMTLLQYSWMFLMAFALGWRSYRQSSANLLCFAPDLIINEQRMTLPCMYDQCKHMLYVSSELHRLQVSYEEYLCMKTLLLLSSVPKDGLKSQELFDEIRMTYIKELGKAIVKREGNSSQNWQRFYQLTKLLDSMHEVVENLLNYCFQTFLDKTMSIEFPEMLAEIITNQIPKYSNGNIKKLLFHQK
# Method in brief: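 GR-bla HeLa cells (beta-lactamase reporter under glucocorticoid response element) were plated 4 h at 37 C/5% CO2, given compounds in DMSO, and incubated 18 h at 37 C. LiveBLAzer B/G FRET substrate was added for 2 h at room temperature, then fluorescence intensity read.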
# [18] = biological target: Glucocorticoid receptor (Homo sapiens) (UniProt P04150); test: qHTS assay to identify small molecule antagonists of the glucocorticoid receptor (GR) signaling pathway (AID 720692; active = well fitted inhibition curve with a large enough effect in the signal ratio in the repeat runs, not every such curve was filed as active; the % refers to the signal ratio)
# Method in brief: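 GR-bla HeLa cells (beta-lactamase reporter under glucocorticoid response element) were pre-plated 4 h at 37 C, treated with compounds plus 5 nM dexamethasone (final) for 18 h, then read by LiveBLAzer B/G FRET fluorescence after 2 h.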
# [19] = qHTS assay to test for compound auto fluorescence at 535 nm (green) in HEK293 cell free culture (AID 720682)
# Method in brief: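 Using fluorescein as calibrant, autofluorescence was quantified at 485/535 nm in cell-free DMEM containing 10% FBS after pintool addition of compound or vehicle.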
# [20] = qHTS assay for small molecule disruptors of the mitochondrial membrane potential (AID 720635)
# Method in brief: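 Mitochondrial membrane potential tracked with Mito-MPS dye, red aggregates (ex 540/em 590 nm) against green monomers (ex 490/em 535 nm). Compound treatment 1 hr at 37C, dye 30 min in HepG2.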
Structure (SMILES),Potency [1],Potency [2],Potency [3],Potency [4],Potency [5],outcome [6],outcome [7],Potency [8],outcome [9],outcome [10],Potency [11],outcome [12],outcome [13],Potency [14],outcome [15],Potency [16],outcome [17],Potency [18],outcome [19],Potency [20]
Cc1cc(C)c(O)c(C)c1,inactive,inactive,inactive,inactive,inactive,inactive,inactive,inactive,inactive,inactive,inactive,inactive,inactive,inactive,inactive,inactive,inactive,inactive,–,–
CC1(C)[C@@H](O[C@H]2O[C@H](C(=O)O)[C@@H](O)[C@H](O)[C@H]2O[C@@H]2O[C@H](C(=O)O)[C@@H](O)[C@H](O)[C@H]2O)CC[C@]2(C)[C@H]3C(=O)C=C4[C@@H]5C[C@@](C)(C(=O)O)CC[C@]5(C)CC[C@@]4(C)[C@]3(C)CC[C@@H]12,inactive,inactive,inactive,inactive,inactive,inactive,inactive,inactive,inactive,inactive,inactive,inactive,inactive,inactive,inactive,inactive,–,–,–,–
O=Cc1ccc(CO)o1,inactive,inactive,inactive,inactive,inactive,inactive,inactive,inactive,inactive,inactive,inactive,inactive,inactive,inactive,inactive,–,inactive,inactive,–,–
COC(=O)CCCCC(=O)OC,inactive,inactive,inactive,inactive,inactive,inactive,inactive,inactive,inactive,inactive,inactive,inactive,inactive,inactive,inactive,–,inactive,inactive,–,–
CC(=O)CC(=O)N(C)C,inactive,inactive,inactive,inactive,inactive,inactive,inactive,inactive,inactive,inactive,inactive,inactive,inactive,inactive,inactive,inactive,inactive,inactive,inactive,–
Cc1ccc(C)c(S(=O)(=O)O)c1,inactive,inactive,inactive,inactive,inactive,inactive,inactive,inactive,inactive,–,inactive,inactive,inactive,inactive,inactive,–,–,–,inactive,–
O=C(Cl)c1ccc(C(=O)Cl)cc1,inactive,inactive,inactive,inactive,inactive,inactive,inactive,inactive,inactive,inactive,inactive,inactive,inactive,inactive,inactive,inactive,inactive,inactive,inactive,–
Cc1ccncc1,inactive,inactive,inactive,inactive,inactive,inactive,inactive,inactive,inactive,inactive,inactive,inactive,inactive,inactive,inactive,–,inactive,inactive,inactive,–
C=C(C)CC(C)(C)C,inactive,inactive,inactive,inactive,inactive,inactive,inactive,inactive,inactive,inactive,inactive,inactive,inactive,inactive,inactive,inactive,inactive,inactive,–,–
CCCCCCCCO,inactive,inactive,inactive,inactive,inactive,inactive,inactive,inactive,inactive,inactive,inactive,inactive,inactive,inactive,inactive,inactive,inactive,inactive,–,–
CCCCCC(C)=O,inactive,inactive,inactive,inactive,inactive,inactive,inactive,inactive,inactive,inactive,inactive,inactive,inactive,inactive,inactive,–,inactive,inactive,inactive,–
CCc1cccc(O)c1,inactive,inactive,inactive,inactive,inactive,inactive,inactive,inactive,inactive,–,inactive,inactive,inactive,inactive,inactive,inactive,–,–,–,inactive
CC/C(C)=N/O,inactive,inactive,inactive,inactive,inactive,inactive,inactive,inactive,inactive,–,inactive,inactive,inactive,inactive,inactive,–,inactive,inactive,inactive,inactive
CCCCCNCCCCC,inactive,inactive,inactive,inactive,inactive,inactive,inactive,inactive,inactive,–,inactive,inactive,inactive,inactive,inactive,inactive,–,–,inactive,–
O=C(O)C1=NN(c2ccc(S(=O)(=O)O)cc2)C(=O)C1,inactive,inactive,inactive,inactive,inactive,inactive,inactive,inactive,inactive,inactive,inactive,inactive,inactive,inactive,inactive,–,inactive,inactive,inactive,–
COc1c2ccoc2cc2oc(=O)ccc12,inactive,inactive,inactive,inactive,inactive,inactive,inactive,inactive,inactive,inactive,inactive,inactive,inactive,inactive,inactive,inactive,inactive,inactive,–,–
C=C(CC(=O)O)C(=O)O,inactive,inactive,inactive,inactive,inactive,inactive,inactive,inactive,inactive,–,inactive,inactive,inactive,inactive,inactive,inactive,inactive,inactive,inactive,–

Structure (SMILES),Potency [1],Potency [2],Potency [3],Potency [4],Potency [5],outcome [6],outcome [7],Potency [8],outcome [9],outcome [10],Potency [11],outcome [12],outcome [13],Potency [14],outcome [15],Potency [16],outcome [17],Potency [18],outcome [19],Potency [20]
CC(=O)Nc1ccc(CC(=O)O)cc1,inactive,inactive,inactive,inactive,inactive,inactive,inactive,inactive,inactive,inactive,inactive,inactive,inactive,inactive,inactive,–,inactive,inactive,inactive,–
CC(=O)C(C)C,inactive,inactive,inactive,inactive,inactive,inactive,inactive,inactive,inactive,inactive,inactive,inactive,inactive,inactive,inactive,–,inactive,inactive,inactive,–
COCN(COC)c1nc(N(COC)COC)nc(N(COC)COC)n1,inactive,inactive,inactive,inactive,inactive,inactive,inactive,inactive,inactive,–,inactive,inactive,inactive,inactive,inactive,inactive,inactive,inactive,–,inactive
N[C@@H](Cc1cc(I)c(Oc2ccc(O)c(I)c2)c(I)c1)C(=O)O,inactive,inactive,inactive,inactive,inactive,inactive,inactive,inactive,inactive,inactive,inactive,inactive,inactive,inactive,inactive,inactive,inactive,–,–,–
O=c1c(O)c(-c2ccc(O)c(O)c2)oc2cc(O)cc(O)c12,49 µM (active),inactive,inactive,54.5 µM (active),inactive,inactive,inactive,inactive,inactive,inactive,inactive,inactive,inactive,inactive,inactive,inactive,–,–,–,–
CC(O)CNCC(C)O (stereo unspecified),inactive,inactive,inactive,inactive,inactive,inactive,inactive,inactive,inactive,–,inactive,inactive,inactive,inactive,inactive,inactive,–,–,inactive,–
CC(=O)OCCC(C)C,inactive,inactive,inactive,inactive,inactive,inactive,inactive,inactive,inactive,inactive,inactive,inactive,inactive,inactive,inactive,–,inactive,inactive,–,–
Oc1ccc(Cc2ccccc2O)cc1,inactive,inactive,inactive,inactive,inactive,inactive,inactive,inactive,inactive,inactive,inactive,inactive,inactive,inactive,inactive,inactive,inactive,inactive,–,–
OCC(O)CS (stereo unspecified),inactive,inactive,inactive,inactive,inactive,inactive,inactive,inactive,inactive,inactive,inactive,inactive,inactive,inactive,inactive,inactive,inactive,inactive,inactive,–
C=CC(C)(C)C,inactive,inactive,inactive,inactive,inactive,inactive,inactive,inactive,inactive,inactive,inactive,inactive,inactive,inactive,inactive,inactive,inactive,inactive,–,–
OB(O)O,inactive,inactive,inactive,inactive,inactive,inactive,inactive,inactive,inactive,–,inactive,inactive,inactive,inactive,inactive,–,inactive,inactive,–,inactive
O=C1C(N(CO)C(=O)NCO)N(CO)C(=O)N1CO (stereo unspecified),inactive,inactive,inactive,inactive,inactive,inactive,inactive,inactive,inactive,inactive,inactive,inactive,inactive,inactive,inactive,–,–,–,–,–
O=[N+]([O-])c1cc(C(F)(F)F)ccc1Cl,inactive,inactive,inactive,inactive,inactive,inactive,inactive,inactive,inactive,inactive,inactive,inactive,inactive,inactive,inactive,inactive,inactive,inactive,–,–
CCCCC(=O)O,inactive,inactive,inactive,inactive,inactive,inactive,inactive,inactive,inactive,–,inactive,inactive,inactive,inactive,inactive,–,inactive,inactive,inactive,inactive
CCCCC(CC)COC(=O)c1ccc(C(=O)OCC(CC)CCCC)cc1 (stereo unspecified),inactive,inactive,inactive,inactive,inactive,inactive,inactive,inactive,inactive,inactive,inactive,inactive,inactive,inactive,inactive,inactive,–,–,inactive,–
CC(=O)OC/C=C(\C)CCC=C(C)C,inactive,inactive,inactive,inactive,inactive,inactive,inactive,inactive,inactive,inactive,inactive,inactive,inactive,inactive,inactive,inactive,inactive,inactive,inactive,–
